Screening results deposited in PubChem BioAssay by National Center for Advancing Translational Sciences (NCATS).
p53 reactivation – mutant p53 re-activation in reporter cells. H1299 p53-A138V BP100-luciferase reporter, luminescence, 24 h. Potency, µM (top dose mostly 92.2 µM), for inactives: at the top dose activity change, positive = activation, most hits filed as activators. actives 0.063% (n = 320,000); active = well fitted activation curve with a large enough effect; inconclusive = small, poorly fitted or top-dose-only effect; inactive = no such curve, though single readings can be large or run the other way; note: potency is the fitted concentration of half-maximal effect; % of control where 0% means no effect; nearly all actives have a fitted effect of over 45% in size
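H1299 (p53-null), stable ts p53-A138V + BP100-Luc; 1000 cells/well, Opti-MEM/10% FBS; cpd 4 pt, 1:5; 24 h, 37 deg C, 5% CO2; detection reagent 10 min RT; luminescence.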
Menin MLL FP TR – menin-MLL binding inhibition, Texas Red mutant peptide; O00255; Menin + Texas Red MLL mutant peptide, fluorescence polarization; AID 1768; Potency, µM (doses to about 61.6 µM), without a hit: top-dose FP activity change, negative = inhibition, hits mostly inhibitors; actives 0.23% (n = 270,000); active = well fitted inhibition curve with a large enough effect in the polarisation, with a control signal flat, not every such curve was filed as active; inconclusive = small, poorly fitted or top-dose-only effect, or effect the other way, or a change in a side signal; inactive = no such curve, though single readings can be large or run the other way; the % refers to the polarisation; note: potency is the fitted concentration of half-maximal effect; % of control where 0% means no effect
Menin-MLL FL inh – displaces fluorescein MLL peptide from human menin; Fluorescence polarization, fluorescein-MLL peptide displacement from menin; FP activity change, % at 61.4 µM; 290,000 tested, under 10 active; AID 1766; active = well fitted curve in the direction sought with a large enough effect in the polarisation, not every such curve was filed as active; inconclusive = small, poorly fitted or top-dose-only effect, or effect the other way, or a change in a side signal; inactive = no such curve, though single readings can be large or run the other way; the % refers to the polarisation; note: % of control where 0% means no effect
CXXC DNA block – blocks binding of human MLL CXXC domain to DNA. Q03164. MLL-CXXC / FITC-HOXA9 DNA fluorescence polarization. Potency, µM (top dose mostly 115 µM), without a hit: at the top dose activity change, negative = inhibition, usual class: inhibitors. actives 0.037% (n = 290,000); active = well fitted inhibition curve with a large enough effect in the polarisation, with a control signal flat, not every such curve was filed as active; inconclusive = small, poorly fitted or top-dose-only effect, or effect the other way, or a change in a side signal; inactive = no such curve, though single readings can be large or run the other way; the % refers to the polarisation; note: potency is the fitted concentration of half-maximal effect
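Fluorescence polarization: 7 uM MLL-CXXC (stock) preincubated 5 min with compounds, then 50 nM fluorescein-HOX-A9 DNA (stock) added; 30 min ambient. Buffer 50 mM Tris-HCl pH 7.5, 50 mM NaCl, 1 mM DTT, 0.05% BSA.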
ClpP mod – qHTS Assay for Activators of ClpP; actives 1.9% (n = 340,000); purified B. subtilis ClpP, FRET peptide cleavage, 20 min; ATP-dependent Clp protease proteolytic subunit (Bacillus subtilis (strain 168)), P80244; Potency, µM (top dose mostly 57.5 µM), inactives show at the top dose activity change, negative = active; AID 651965, 2013; active = well fitted falling curve with a large enough effect; inconclusive = small, poorly fitted or top-dose-only effect; inactive = no such curve, though single readings can be large or run the other way; note: potency is the fitted concentration of half-maximal effect; the source files actives as falling curves though it sought activators and does not explain the sign; nearly all actives have a fitted effect of over 65% in size
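Purified B. subtilis ClpP, 10 microg/mL final in Tris/HCl pH8 with KCl, BSA, glycerol and Tween-20, cleaved an Abz/nitrotyrosine-quenched decapeptide. Fluorescence (ex 320, em 430) was read at 0 and 20 min at room temperature. Delta was normalized to 5.8 microM ADEP and DMSO/no-enzyme controls.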
Active calls of the source: *; ? = inconclusive; . = no result shown; ! = not active in a repeat; [ ] = dose if it differs, or a comment. Only a selection was taken, and hits are over-represented in it overall.

SMILES	p53 reactivation	Menin MLL FP TR	Menin-MLL FL inh	CXXC DNA block	ClpP mod
CCOC(=O)C1=C(C)NC2=C(C(=O)CCC2)C1c1cccnc1 (stereo not given)	-4.4%	-29.2%	-0.6	-2.5%	?
CC(=O)c1ccc(N2CCN(c3nc4c(S(=O)(=O)c5ccc(C)c(C)c5)nnn4c4ccc(Cl)cc34)CC2)cc1	.	.	.	.	-4.2%
COc1ccc(-c2nc(CS(=O)CC(=O)NCc3ccc4c(c3)OCO4)c(C)o2)cc1OC (stereo not given)	-1.2%	-3.6%	-0.6	-0.7%	3.5%
Cc1cc2c(C)nc(-c3ccccc3)nc2o1	23.3%	?	2.2	0.3%	-0.6%
N#CCCN1CCN(S(=O)(=O)c2ccc3c(c2)CCC3)CC1	13.0%	.	.	.	1.9%
CCOC(=O)N1CCC(NC(=O)c2ccc3c(c2)N(Cc2ccc(C)cc2)CCS3)CC1	1.7%	?	6.7	-1.6%	4.7%
COc1ccc(-c2cc(C(=O)Nc3ccc(Cl)cc3Cl)c3ccccc3n2)cc1OC	9.2%	11.5%	-0.9	3.7%	19.6%
C=CCNc1oc(-c2ccc(OC)cc2)nc1C#N	9.4%	2.9%	-2.4	3.7%	41.9%
CCCC(=O)Nc1nnc(-c2cccc(OCC)c2)s1	7.9%	13.0%	1.1	-9.9%	28.2µM*
Nc1c(C(=O)Nc2ccc(S(=O)(=O)N3CCCC3)cc2)sc2nc3cc4c(cc3cc12)CCC4	?	-0.5%	?	-3.9%	25.1µM*
CC(C)N(C(=O)NC(=O)Nc1ccccn1)S(C)(=O)=O	18.2%	4.9%	6.2	-0.2%	.
O=C(c1ccc(=O)oc1)N1CCN(c2ccc(F)cc2)CC1	-4.0%	13.2%	?	-0.6%	31.6µM*
CC(C)NS(=O)(=O)c1ccc2[nH]c3nc(SCC(=O)Nc4ccc(F)c(F)c4)nnc3c2c1	.	.	.	.	-0.6%
O=C(COC(=O)c1ccco1)Nc1nc2c(F)c(F)c(F)cc2s1	2.1%	?	1.5	0.3%	.
C=CCNc1oc(-c2ccc(OCC)cc2)nc1C#N	-2.4%	12.0%	5.4	4.3%	0.794µM*
N#Cc1ccc(-c2ccc3c(c2)OCO3)nc1SCC(=O)OCc1ccccc1	8.5%	0.3%	16.8	14.8%	2.51µM*
COc1cc2c3nnc(-c4ccc(F)cc4)c-3cn(Cc3ccccc3F)c2cc1OC	?	-10.0%	?	?	.
CC(C)(C)CC(C)(C)N=C1Nc2ccc(Cl)cc2N[C@]12C[C@H]1CCCC(=O)N3CC[C@@H](C2)[C@@H]13	.	.	.	.	-2.3%
Cc1nnc2sc(-c3cccc4ccccc34)nn12	-13.9%	-9.6%	1.5	-1.2%	22.4µM*
CNC(=S)N(Cc1cccs1)Cc1cc2cc(OC)c(OC)cc2[nH]c1=O	-2.1%	1.1%	-0.8	15.3%	25.1µM*
Cc1cn(C2OC(COC(=O)c3ccccc3)C(OC(=O)c3ccccc3)C2OC(=O)c2ccccc2)c(=O)[nH]c1=O (stereo not given)	-10.8%	-6.1%	1.4	-9.5%	-0.7%
CCc1cccc(CC)c1NC(=O)c1c(C)oc2ccc(O)c(CN3CCN(C)CC3)c12	.	.	.	.	0.3%
COc1ccc2c(COC(=O)c3ccc(C)c(S(=O)(=O)N4CCOCC4)c3)cc(=O)oc2c1	.	.	.	.	25.1µM*
CCOC(=O)c1ccc(CC(=O)c2ccc(O)c(O)c2O)o1	3.7%	16.1%	7.0	-14.0%	.
Cc1cc(=O)n2c3ccccc3n(CC(O)CN3CCC(C)CC3)c2c1C#N (stereo not given)	-8.2%	9.1%	-1.1	1.0%	35.5µM*
SMILES	p53 reactivation	Menin MLL FP TR	Menin-MLL FL inh	CXXC DNA block	ClpP mod
CC1CN(C(=O)c2cc(-c3ccc(Cl)s3)nc3ccccc23)CC(C)O1 (stereo not given)	7.0%	.	.	.	28.2µM*
O=C(NCc1ccccc1)c1ccc(CN(c2ccccn2)S(=O)(=O)c2ccccc2)cc1	1.6%	-24.9%	-1.0	-9.3%	20µM*
COc1cc2nc(C#N)nc(N)c2cc1OC	.	.	.	.	-1.3%
Brc1cccc(-c2nc3c4ccccc4ccn3c2Cc2ccccc2)c1	.	.	.	.	-21.4%
COc1cccc(C2=Nn3c(nnc3-c3cc(OC)ccc3OC)SC2)c1	.	?	0.3	.	.
COc1ccc(-c2nc(CSCC(=O)NCCC3=CCCCC3)c(C)o2)cc1OC	-5.1%	-14.5%	-3.7	0.3%	25.1µM*
Cc1ccc(NC(NC(=O)c2cccs2)C(Cl)(Cl)Cl)cc1 (stereo not given)	-1.0%	?	0.7	13.0%	-1.9%
CCOc1ccc(-n2nc(CO)c(C(=O)NCC(C)O)n2)cc1 (stereo not given)	.	.	.	.	14.1µM*
COc1ccc(CC(=O)N(Cc2cc3cc(OC)ccc3[nH]c2=O)C(C)C)cc1	-0.1%	5.1%	3.6	0.3%	31.6µM*
C[C@H]1[C@@H](OC(=O)CCC(=O)O)OC2OC3(C)CC[C@H]4[C@H](C)CC[C@@H]1[C@@]24OO3 (stereo not given in full)	.	-1.5%	-1.3	1.2%	.
CC(=O)N(CCc1ccccc1)Cc1cc2cc(C)ccc2[nH]c1=O	3.0%	-19.6%	0.2	-15.1%	?
Cc1c(C)c(C)c(/C=C/c2ccnc3ccccc23)c(C)c1C	.	.	.	.	-7.0%
COc1ccc(/C=N/NC(=O)c2nc(Cl)c(Cl)c(N)c2Cl)cc1COc1ccccc1F	-16.0%	?	0.8	18.9%	206.1%
COc1ccc(OC)c(NC(=O)Cn2cnc3sc(C)c(S(=O)(=O)N4CCN(c5ccccc5OC)CC4)c3c2=O)c1	.	.	.	.	0.0%
O=C(Cn1c(-c2cccs2)cc2ccccc21)N1CCN(c2ccc(F)cc2)CC1	.	.	.	.	35.5µM*
COC(=O)Cn1c(=NC(=O)c2ccc(Cl)s2)sc2cc(F)ccc21	2.1%	5.4%	-0.3	14.5%	28.2µM*
Cc1ccc2c(CC(=O)NCc3ccccc3)coc2c1C	.	.	.	.	-0.2%
COc1cc(C2Nc3ccccc3C(=O)N2c2ccc(Cl)cc2)c(Cl)cc1OCC(=O)O (stereo not given)	?	5.7%	-0.3	7.8%	28.2µM*
CC1Cn2c(C(=O)NCCc3ccc(Cl)cc3)cc3cccc(c32)S1 (stereo not given)	.	.	.	.	31.6µM*
CCN1C(=O)C(CC(=O)Nc2c(C)cccc2C)Nc2cc(S(=O)(=O)N(C)C)ccc21 (stereo not given)	2.9%	-1.4%	1.0	-2.9%	28.2µM*
Cc1cccc(C2NC(=O)c3ccccc3N2)c1 (stereo not given)	.	.	.	.	28.2µM*
COc1ccc(C(=O)Oc2ccc(C3NC(=O)c4c(sc5c4CCN(C)C5)N3)cc2OC)cc1 (stereo not given)	.	.	.	.	17.8µM*
COc1ccc2[nH]cc(C(=O)CNc3nccs3)c2c1	.	.	.	.	-10.2%
CCCN1CCN(C(=O)Cn2c(-c3cccs3)cc3cc(F)ccc32)CC1	.	.	.	.	4.2%
Fc1ccc(-c2ncc3ccccn23)cc1	0.0%	-10.3%	?	-5.1%	-8.9%
COc1ccc(-c2oc3ncnc(N)c3c2-c2ccccc2)cc1	0.7%	27.5%	0.9	11.8%	35.5µM*
CCc1ccc(CNC(=O)c2nn(-c3ccc(C)c(C)c3)nc2CO)cc1	.	.	.	.	3.55µM*
CCOc1ccccc1C1NC(=O)c2ccccc2N1 (stereo not given)	.	.	.	.	22.4µM*
C=CC(C1=CC(=O)C(OC)=C(OC)C1=O)c1ccccc1 (stereo not given)	.	-1.3%	1.2	.	.
c1ccc(CNc2cnccn2)cc1	0.6%	?	5.7	5.0%	3.16µM*
